Hit rate of the full screen: of about 340,000 compounds, about 2,100 (0.62%) were called active.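 How the source made its calls: active means first-screen hits whose inhibition reached a set limit at any dose in the follow-up dose series; inconclusive means inhibition above the set first-screen limit but never retested; inactive means the rest.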 A selection follows. Measured potencies and affinities stand elsewhere.
target: Rac GTPase-activating protein 1 (Homo sapiens) (UniProt Q9H0H5); experiment: MgcRacGAP GTPase-activating activity inhibitors, confirmation, biochemical, ADP Hunter fluorescence, primary and confirmatory (AID 624330); settings: MgcRacGAP-stimulated Rac1 GTP hydrolysis, at 30 µM, active compounds read high, GST-tagged Rac1 F28L mutant substrate;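 further: fluorescence reports GDP produced by GAP-driven GTP hydrolysis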
Sequence (Q9H0H5 whole entry, looked up): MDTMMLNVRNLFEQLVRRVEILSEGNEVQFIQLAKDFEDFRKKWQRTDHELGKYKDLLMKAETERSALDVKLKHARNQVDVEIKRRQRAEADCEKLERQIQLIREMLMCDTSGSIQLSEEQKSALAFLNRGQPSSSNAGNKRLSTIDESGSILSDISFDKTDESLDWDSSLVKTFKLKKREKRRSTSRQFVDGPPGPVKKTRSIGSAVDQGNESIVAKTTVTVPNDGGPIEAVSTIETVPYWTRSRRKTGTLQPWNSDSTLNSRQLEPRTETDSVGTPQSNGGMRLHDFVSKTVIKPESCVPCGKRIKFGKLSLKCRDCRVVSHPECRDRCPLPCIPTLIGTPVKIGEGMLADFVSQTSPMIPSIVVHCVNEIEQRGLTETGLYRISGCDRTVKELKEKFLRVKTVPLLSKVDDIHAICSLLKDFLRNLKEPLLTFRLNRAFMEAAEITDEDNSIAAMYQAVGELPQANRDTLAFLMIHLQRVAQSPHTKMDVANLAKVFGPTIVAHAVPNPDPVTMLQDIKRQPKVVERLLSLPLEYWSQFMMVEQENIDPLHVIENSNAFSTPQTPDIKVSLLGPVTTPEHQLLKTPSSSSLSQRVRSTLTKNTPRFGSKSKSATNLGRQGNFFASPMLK

inhibition, inactive:
CCOc1cc(CNCC2CCCO2)cc(Br)c1OCC(N)=O (configuration not stated) 3.03%
CCn1ncc(CN2CCN(C(=O)Nc3ccccc3C(=O)OC)CC2)c1C 6.62%
O=C(Cn1ncn2c(cc3ccccc32)c1=O)NCCCc1ccccc1 1.38%
CC(C)(C)NC(=O)CN1C(=O)/C(=C/c2ccccc2)SC1=S 9.16%
CCC(Cc1ccccc1)NC(=O)CCc1ccccc1 (configuration not stated) 7.57%
O=C(OCN1C(=O)C(=O)c2ccccc21)c1ccc(Cl)cc1 7.35%
CCCCn1c(N)c(N(Cc2ccccc2OC)C(=O)COc2ccc(F)cc2Cl)c(=O)[nH]c1=O 4.08%
CCOC(=O)C1=C(COC(=O)/C=C/c2ccc(OC)c(OC)c2)NC(=O)NC1C (configuration not stated) -0.71%
CCOC(=O)C1=C(COC(=O)/C=C/c2ccc(OCC)c(OC)c2)NC(=O)NC1C (configuration not stated) 9.47%
COc1ccc(-c2cc(C3CCN(Cc4cccc(C(F)(F)F)c4)CC3)[nH]n2)cc1 9.81%
CC(C)c1ccc2nc(NC(=O)C3CC3)sc2c1 9.94%
COc1ccccc1NC(=O)c1ccccc1S(=O)(=O)c1ccc([N+](=O)[O-])cc1 11.4%
c1ccc(Nc2ccccn2)cc1 1.32%
c1ccc(Nc2cccc(Nc3ccccc3)n2)cc1 16.6%
Cc1ccc(NC(=O)CSc2ccc3c(c2)OCCO3)c(O)c1 8.94%
CC(=O)c1ccc(N2CCN(C(=O)COc3ccc4c(c3)CCC4)CC2)cc1 5.57%
O=C(O)c1ccc2c(c1)S(=O)(=O)c1cc(N3CCN(c4cnccn4)CC3)ccc1C2=O 13.8%
O=C(Cn1[nH]c(=O)c2ccccc2c1=O)NC1CCN(Cc2ccccc2)CC1 5.55%
COc1cc(C)c(S(=O)(=O)N2CCCC2)cc1C(C)C 3.94%
COc1cc(C)c(-c2cc(C(=O)O)c(C)o2)cc1C(C)C 8.02%
Nc1ccc2c(c1)[nH]c(=O)c1ccccc12 21.4%
Nc1ccc2c(=O)[nH][nH]c(=O)c2c1 3.77%
C[C@H](CO)N1C[C@H](C)[C@@H](CN(C)S(=O)(=O)c2cccs2)Oc2ccc(NC(=O)NC3CCCCC3)cc2C1=O 3.35%
Cn1ccnc1Sc1nc2c(c(=O)n(C)c(=O)n2C)n1C 1.94%
COc1cc(C(=O)Nc2cccc(S(=O)(=O)N3CCCC3)c2)c([N+](=O)[O-])cc1OC 4.7%
Cn1c(=S)[nH]c2ccccc21 11.4%
S=c1[nH]nc2nnc3ccccc3n12 17.6%
